What all share (test): DAPPL (digital affinity profiling via proximity ligation, sequencing); 10 mM Tris-HCl pH 7.5, 50 mM NaCl, 1 mM DTT, 4% glycerol, room temperature, 30 min; GST-TFs on glutathione beads, 16-mer random dsDNA library, 0.1% formaldehyde crosslink after washing; high values mean tight binding
One assay has as its target T1, FLI1 (Homo sapiens, UniProt Q01543 1-452).
T1 sequence: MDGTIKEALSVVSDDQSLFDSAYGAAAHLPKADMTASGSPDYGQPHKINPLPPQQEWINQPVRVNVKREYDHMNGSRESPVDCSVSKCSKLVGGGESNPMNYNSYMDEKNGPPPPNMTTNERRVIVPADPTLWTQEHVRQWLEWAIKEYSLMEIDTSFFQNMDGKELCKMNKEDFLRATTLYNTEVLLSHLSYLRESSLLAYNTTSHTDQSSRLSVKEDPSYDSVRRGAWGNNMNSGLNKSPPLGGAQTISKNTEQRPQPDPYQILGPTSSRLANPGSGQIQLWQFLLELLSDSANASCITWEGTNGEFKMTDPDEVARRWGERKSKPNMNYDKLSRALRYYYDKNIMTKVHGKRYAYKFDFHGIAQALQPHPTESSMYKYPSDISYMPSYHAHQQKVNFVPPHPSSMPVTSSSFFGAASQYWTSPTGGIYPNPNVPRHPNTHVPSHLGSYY
Conditions: protein: recombinant; tags: N-terminal GST; dsDNA, one strand shown. The procedure, abridged: (§1)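 Binding signal is given per hexamer as its read frequency for a factor divided by its frequency in the tag-only sample. GST-fused human transcription factors were expressed in yeast, captured on glutathione beads, barcoded with DNA and pooled with that sample, then incubated with 200 nmole of a 16-mer random double-stranded DNA library in Tris/NaCl/DTT/glycerol buffer for 30 min at room temperature. The pools were then washed, crosslinked, proximity-ligated, amplified by PCR and sequenced on an Illumina NextSeq500.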

For a further assay, the target named is T2, ELK1 (Homo sapiens, UniProt P19419 1-428).
T2 sequence: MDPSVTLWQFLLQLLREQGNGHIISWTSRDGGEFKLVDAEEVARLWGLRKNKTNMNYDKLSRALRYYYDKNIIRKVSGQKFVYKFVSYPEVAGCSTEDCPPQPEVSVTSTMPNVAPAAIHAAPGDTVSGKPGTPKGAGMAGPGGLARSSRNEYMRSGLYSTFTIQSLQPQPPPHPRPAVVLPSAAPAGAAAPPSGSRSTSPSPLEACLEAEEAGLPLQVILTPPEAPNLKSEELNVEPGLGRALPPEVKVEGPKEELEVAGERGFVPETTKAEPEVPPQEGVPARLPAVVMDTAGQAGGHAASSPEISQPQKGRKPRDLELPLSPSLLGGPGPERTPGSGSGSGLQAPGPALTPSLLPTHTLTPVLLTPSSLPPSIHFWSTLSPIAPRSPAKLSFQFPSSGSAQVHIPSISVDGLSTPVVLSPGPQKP
Conditions: protein: recombinant; tags: N-terminal GST; dsDNA, one strand shown. The procedure, abridged:
as §1

For a further assay, the target named is T3, GABPA (Homo sapiens, UniProt Q06546 1-454).
T3 sequence: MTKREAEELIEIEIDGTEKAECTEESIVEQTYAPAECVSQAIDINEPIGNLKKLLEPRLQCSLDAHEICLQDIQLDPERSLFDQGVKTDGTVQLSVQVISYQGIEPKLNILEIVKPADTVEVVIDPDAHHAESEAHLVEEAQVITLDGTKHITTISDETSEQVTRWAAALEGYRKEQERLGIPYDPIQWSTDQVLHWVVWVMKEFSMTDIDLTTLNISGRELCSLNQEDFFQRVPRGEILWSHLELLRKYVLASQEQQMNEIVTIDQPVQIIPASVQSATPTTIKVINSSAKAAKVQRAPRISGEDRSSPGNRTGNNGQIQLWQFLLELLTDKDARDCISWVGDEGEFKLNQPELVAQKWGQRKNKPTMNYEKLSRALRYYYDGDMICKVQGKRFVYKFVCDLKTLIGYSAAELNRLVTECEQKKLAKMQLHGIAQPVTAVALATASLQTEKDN
Conditions: protein: recombinant; tags: N-terminal GST; dsDNA, one strand shown. The gist of the method: as §1

A further assay has as its target T4, ERG (Homo sapiens, UniProt P11308 1-479).
T4 sequence: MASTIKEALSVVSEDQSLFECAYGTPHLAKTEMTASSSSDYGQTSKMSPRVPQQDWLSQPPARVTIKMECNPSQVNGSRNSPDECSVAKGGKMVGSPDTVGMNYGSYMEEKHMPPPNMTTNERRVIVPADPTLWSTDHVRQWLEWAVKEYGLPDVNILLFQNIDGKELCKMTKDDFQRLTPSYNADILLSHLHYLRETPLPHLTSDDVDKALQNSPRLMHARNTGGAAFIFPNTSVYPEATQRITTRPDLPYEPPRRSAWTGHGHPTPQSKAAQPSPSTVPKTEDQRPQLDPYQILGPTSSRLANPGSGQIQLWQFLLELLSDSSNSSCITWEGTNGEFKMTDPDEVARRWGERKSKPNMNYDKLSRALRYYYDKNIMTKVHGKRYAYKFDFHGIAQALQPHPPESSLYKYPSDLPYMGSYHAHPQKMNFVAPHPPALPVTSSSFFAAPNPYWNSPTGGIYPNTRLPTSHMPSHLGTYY
Conditions: protein: recombinant; tags: N-terminal GST; dsDNA, one strand shown. The procedure, abridged: as §1

In another assay the target is ELF1 (Homo sapiens, UniProt P32519 1-619). Conditions: protein: recombinant; tags: N-terminal GST; dsDNA, one strand shown. The procedure, abridged: as §1
Another assay addresses T5, EHF (Homo sapiens, UniProt Q9NZC4 1-300).
T5 sequence: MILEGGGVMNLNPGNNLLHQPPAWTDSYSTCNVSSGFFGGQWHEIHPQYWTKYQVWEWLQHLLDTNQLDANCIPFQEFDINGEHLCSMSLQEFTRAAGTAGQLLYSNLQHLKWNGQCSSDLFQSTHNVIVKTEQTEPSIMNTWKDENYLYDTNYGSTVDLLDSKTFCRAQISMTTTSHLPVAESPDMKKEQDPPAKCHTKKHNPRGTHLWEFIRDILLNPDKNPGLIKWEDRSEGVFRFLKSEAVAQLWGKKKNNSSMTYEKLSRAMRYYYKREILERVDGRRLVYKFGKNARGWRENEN
Conditions: protein: recombinant; tags: N-terminal GST; dsDNA, one strand shown. The procedure, abridged:
as §1

The next assay has as its target SPI1 (Homo sapiens, UniProt P17947 1-270). Conditions: protein: recombinant; tags: N-terminal GST; dsDNA, one strand shown. The procedure, abridged: as §1
The target of the next assay is SPIB (Homo sapiens, UniProt Q01892 1-262). Conditions: protein: recombinant; tags: N-terminal GST; dsDNA, one strand shown. The gist of the method:
as §1

The target of a further assay is T6, ELK3 (Homo sapiens, UniProt P41970 1-407).
T6 sequence: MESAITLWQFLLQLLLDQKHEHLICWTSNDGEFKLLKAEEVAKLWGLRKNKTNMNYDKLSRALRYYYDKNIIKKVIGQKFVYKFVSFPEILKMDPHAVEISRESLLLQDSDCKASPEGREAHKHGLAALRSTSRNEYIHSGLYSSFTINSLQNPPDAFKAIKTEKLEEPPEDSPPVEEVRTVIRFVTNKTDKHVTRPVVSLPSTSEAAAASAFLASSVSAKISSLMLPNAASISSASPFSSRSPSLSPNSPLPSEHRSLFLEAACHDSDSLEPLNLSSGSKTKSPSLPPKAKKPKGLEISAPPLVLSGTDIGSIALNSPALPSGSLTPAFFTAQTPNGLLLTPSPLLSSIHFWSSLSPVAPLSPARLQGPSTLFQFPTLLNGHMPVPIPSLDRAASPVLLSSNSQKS
Conditions: protein: recombinant; tags: N-terminal GST; dsDNA, one strand shown. The gist of the method: as §1

For another assay, the target named is T7, FEV (Homo sapiens, UniProt Q99581 1-238).
T7 sequence: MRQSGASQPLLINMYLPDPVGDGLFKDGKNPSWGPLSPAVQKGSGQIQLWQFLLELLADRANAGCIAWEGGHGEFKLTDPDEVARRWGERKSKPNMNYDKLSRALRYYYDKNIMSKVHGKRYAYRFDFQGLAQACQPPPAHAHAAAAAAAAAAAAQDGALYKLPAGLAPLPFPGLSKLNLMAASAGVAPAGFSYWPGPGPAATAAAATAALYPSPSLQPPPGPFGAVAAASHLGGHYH
Conditions: protein: recombinant; tags: N-terminal GST; dsDNA, one strand shown. The procedure, abridged: as §1

Another assay has as its target ETV5 (Homo sapiens, UniProt P41161 1-510). Conditions: protein: recombinant; tags: N-terminal GST; dsDNA, one strand shown. The gist of the method: as §1
A further assay has as its target HSF1 (Homo sapiens, UniProt Q00613 1-529). Conditions: protein: recombinant; tags: N-terminal GST; chain copies: 3; dsDNA, one strand shown. The gist of the method: as §1
The target in a further assay is ELF4 (Homo sapiens, UniProt Q99607 1-663). Conditions: protein: recombinant; tags: N-terminal GST; dsDNA, one strand shown. The procedure, abridged:
as §1

The target in another assay is T8, ELK4 (Homo sapiens, UniProt P28324-2 1-405).
T8 sequence: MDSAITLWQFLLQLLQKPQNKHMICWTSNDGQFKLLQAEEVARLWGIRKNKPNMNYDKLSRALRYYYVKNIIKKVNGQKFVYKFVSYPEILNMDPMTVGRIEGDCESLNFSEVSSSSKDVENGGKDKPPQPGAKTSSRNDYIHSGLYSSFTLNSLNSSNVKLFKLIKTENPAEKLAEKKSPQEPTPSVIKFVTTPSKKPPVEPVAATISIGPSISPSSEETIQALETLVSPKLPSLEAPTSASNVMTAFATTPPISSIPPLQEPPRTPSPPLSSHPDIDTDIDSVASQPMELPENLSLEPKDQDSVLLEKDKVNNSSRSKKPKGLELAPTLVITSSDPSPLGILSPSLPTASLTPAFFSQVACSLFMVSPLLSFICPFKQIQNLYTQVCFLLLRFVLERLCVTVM
Conditions: protein: recombinant; tags: N-terminal GST; dsDNA, one strand shown. The procedure, abridged: as §1

The next assay deals with T9, ELF3 (Homo sapiens, UniProt P78545 1-371).
T9 sequence: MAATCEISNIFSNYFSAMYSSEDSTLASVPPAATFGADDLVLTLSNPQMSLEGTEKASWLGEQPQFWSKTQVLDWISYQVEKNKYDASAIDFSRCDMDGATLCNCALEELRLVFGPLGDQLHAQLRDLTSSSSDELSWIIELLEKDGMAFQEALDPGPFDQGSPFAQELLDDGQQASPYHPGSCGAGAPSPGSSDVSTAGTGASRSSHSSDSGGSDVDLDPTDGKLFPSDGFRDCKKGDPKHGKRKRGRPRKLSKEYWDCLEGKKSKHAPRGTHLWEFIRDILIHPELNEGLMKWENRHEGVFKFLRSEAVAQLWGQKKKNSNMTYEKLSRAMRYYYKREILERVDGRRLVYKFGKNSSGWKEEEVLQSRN
Conditions: protein: recombinant; tags: N-terminal GST; dsDNA, one strand shown. The procedure, abridged: as §1

The target in a further assay is CRX (Homo sapiens, UniProt O43186 1-299). Conditions: protein: recombinant; tags: N-terminal GST; dsDNA, one strand shown. The gist of the method: as §1
A further assay deals with ETV1 (Homo sapiens, UniProt P50549 1-477). Conditions: protein: recombinant; tags: N-terminal GST; dsDNA, one strand shown. The gist of the method: as §1
ETV1, sequence (P50549 whole entry): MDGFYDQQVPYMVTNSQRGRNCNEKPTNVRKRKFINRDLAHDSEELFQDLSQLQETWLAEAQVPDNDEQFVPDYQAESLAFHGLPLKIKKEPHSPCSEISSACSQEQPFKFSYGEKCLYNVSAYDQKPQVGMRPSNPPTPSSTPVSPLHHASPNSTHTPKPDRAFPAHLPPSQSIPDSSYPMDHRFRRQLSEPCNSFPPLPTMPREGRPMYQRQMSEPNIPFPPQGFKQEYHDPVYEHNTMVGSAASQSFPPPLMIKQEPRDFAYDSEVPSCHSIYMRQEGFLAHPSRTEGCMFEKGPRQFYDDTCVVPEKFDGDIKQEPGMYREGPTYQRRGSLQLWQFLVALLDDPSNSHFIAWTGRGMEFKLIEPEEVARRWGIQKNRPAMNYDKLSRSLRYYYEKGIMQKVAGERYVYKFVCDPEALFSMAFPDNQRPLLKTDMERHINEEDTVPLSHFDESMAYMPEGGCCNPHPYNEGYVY

SPIB, sequence (Q01892 whole entry): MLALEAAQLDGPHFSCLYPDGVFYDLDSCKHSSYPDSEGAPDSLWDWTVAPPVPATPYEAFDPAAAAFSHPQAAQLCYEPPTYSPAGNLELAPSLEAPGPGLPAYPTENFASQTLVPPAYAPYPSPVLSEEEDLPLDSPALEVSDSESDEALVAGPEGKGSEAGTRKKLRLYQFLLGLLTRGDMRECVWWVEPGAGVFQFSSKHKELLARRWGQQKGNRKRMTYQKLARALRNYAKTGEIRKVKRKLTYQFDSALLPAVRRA
ELF1, sequence (P32519 whole entry): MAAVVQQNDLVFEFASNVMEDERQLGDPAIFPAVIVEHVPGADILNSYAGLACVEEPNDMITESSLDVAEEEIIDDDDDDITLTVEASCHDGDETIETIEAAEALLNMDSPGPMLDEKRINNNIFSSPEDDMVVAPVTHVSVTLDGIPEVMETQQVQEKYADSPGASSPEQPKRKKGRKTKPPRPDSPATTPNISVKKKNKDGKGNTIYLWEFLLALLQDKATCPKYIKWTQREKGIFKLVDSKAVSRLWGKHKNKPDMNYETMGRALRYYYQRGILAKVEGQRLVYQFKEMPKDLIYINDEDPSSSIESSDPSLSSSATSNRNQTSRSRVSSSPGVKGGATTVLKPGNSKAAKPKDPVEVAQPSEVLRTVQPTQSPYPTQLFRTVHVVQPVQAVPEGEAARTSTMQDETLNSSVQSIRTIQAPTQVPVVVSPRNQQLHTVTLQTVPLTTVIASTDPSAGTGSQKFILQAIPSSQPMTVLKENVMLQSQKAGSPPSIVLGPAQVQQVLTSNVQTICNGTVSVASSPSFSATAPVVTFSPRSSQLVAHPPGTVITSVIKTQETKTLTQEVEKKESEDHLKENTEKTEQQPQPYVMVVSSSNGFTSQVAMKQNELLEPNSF
CRX, sequence (O43186 whole entry): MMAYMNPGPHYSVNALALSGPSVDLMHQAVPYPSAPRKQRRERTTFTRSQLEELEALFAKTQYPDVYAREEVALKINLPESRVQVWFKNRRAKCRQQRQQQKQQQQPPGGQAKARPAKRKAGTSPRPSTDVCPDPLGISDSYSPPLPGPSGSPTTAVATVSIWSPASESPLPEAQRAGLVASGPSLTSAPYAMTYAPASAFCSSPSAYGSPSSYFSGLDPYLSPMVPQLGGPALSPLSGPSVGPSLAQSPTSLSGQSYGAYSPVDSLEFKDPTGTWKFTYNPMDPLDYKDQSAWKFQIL
HSF1, sequence (Q00613 whole entry): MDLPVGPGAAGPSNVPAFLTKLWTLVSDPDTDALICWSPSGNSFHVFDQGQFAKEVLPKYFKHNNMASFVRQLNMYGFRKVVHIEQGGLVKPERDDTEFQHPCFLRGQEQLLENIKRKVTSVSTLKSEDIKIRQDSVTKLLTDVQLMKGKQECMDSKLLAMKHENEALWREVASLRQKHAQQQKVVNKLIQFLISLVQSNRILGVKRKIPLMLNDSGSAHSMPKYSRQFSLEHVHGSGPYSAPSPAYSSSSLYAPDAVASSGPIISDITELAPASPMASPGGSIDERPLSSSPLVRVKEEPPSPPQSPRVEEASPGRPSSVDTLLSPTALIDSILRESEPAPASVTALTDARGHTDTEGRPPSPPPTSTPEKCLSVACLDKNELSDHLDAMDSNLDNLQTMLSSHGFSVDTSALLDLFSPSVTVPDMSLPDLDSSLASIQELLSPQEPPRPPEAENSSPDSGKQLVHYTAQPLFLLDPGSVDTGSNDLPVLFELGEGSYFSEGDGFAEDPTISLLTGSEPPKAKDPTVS
ELF4, sequence (Q99607 whole entry): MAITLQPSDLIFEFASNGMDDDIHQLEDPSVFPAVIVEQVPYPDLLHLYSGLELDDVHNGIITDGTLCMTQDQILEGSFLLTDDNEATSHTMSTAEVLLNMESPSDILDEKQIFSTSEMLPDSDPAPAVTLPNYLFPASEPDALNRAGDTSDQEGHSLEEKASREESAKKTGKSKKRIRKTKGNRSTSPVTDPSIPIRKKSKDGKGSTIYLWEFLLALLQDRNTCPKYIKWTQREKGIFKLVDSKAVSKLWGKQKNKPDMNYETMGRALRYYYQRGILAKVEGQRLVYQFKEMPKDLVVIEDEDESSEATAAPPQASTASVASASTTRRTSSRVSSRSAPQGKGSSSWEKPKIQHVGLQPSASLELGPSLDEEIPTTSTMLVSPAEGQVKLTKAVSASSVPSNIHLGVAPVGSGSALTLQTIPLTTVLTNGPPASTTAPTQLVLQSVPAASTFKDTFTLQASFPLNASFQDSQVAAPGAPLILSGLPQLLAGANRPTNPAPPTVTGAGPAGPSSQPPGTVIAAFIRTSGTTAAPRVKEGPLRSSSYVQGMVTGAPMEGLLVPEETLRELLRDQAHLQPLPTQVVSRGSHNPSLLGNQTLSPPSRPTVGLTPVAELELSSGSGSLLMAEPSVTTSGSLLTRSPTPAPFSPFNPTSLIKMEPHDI
ETV5, sequence (P41161 whole entry): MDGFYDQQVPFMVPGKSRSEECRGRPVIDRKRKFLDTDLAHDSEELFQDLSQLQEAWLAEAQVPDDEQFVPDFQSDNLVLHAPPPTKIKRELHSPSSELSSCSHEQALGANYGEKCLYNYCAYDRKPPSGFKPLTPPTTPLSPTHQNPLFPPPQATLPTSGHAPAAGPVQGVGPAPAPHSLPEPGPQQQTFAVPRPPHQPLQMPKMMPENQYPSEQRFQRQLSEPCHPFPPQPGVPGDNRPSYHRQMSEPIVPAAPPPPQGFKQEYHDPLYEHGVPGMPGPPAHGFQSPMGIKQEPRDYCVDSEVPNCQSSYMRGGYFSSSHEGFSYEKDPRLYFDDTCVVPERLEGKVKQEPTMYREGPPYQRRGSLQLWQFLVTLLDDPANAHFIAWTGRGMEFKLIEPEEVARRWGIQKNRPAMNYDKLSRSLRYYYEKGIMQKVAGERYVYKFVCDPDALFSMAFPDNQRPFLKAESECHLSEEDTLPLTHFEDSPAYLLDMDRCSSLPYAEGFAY

On to TACACG, for which the binding signal with FLI1 was 1.13 fold enrichment (6-mer frequency, TF over GST control); in the assay with ELK1, 1.11 fold enrichment (6-mer frequency, TF over GST control); with GABPA, 1.19 fold enrichment (6-mer frequency, TF over GST control); with ERG, 1.1 fold enrichment (6-mer frequency, TF over GST control); with ELF1, 1.16 fold enrichment (6-mer frequency, TF over GST control); in the assay with EHF it was 1.1 fold enrichment (6-mer frequency, TF over GST control). Further, the binding signal in the assay with SPI1 is 1.07 fold enrichment (6-mer frequency, TF over GST control); in the assay with SPIB, 1.16 fold enrichment (6-mer frequency, TF over GST control); with ELK3, 1.19 fold enrichment (6-mer frequency, TF over GST control); with FEV, 1.12 fold enrichment (6-mer frequency, TF over GST control); with ETV5, 1.22 fold enrichment (6-mer frequency, TF over GST control); in the assay with HSF1 it was 1.04 fold enrichment (6-mer frequency, TF over GST control). Also, the binding signal with ELF4 was 1.14 fold enrichment (6-mer frequency, TF over GST control); in the assay with ELK4, 1.21 fold enrichment (6-mer frequency, TF over GST control); in the assay with ELF3, 1.15 fold enrichment (6-mer frequency, TF over GST control); in the assay with CRX, 1.1 fold enrichment (6-mer frequency, TF over GST control); with ETV1 it was 1.16 fold enrichment (6-mer frequency, TF over GST control).
